The text below walks through data of PubChem BioAssay (NCI).

What all share (assay): NCI-60 one-dose screen, 48 h (100 = growth as untreated, 0 = no growth, -100 = all killed)
Conditions in all cases: 10 µM unless noted

The test system of test [1] is DU-145 prostate.
In test [2] the test system is K-562 leukemia.
The subject of test [3] is MALME-3M melanoma.
Test [4] relates to MDA-MB-231 breast.
The test system of test [5] is RXF 393 renal.
The subject of test [6] is SF-268 CNS.
Test [7] relates to SF-295 CNS.
The subject of test [8] is SF-539 CNS.
Test [9] deals with UACC-257 melanoma.
In test [10] the test system is M14 melanoma.

About 83,000 compounds went through this panel and 20% of them were active in at least one assay; those are over-represented in the sample as a whole.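 Values shown are percent growth following 48 h exposure of cells in 96-well plates to a single concentration of compound; below 10 was considered active.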 Unmarked numbers belong to inactive results. Calls of active or inactive are those of the source.

For the compound `COc1cccc(NC(=O)c2sc3nc(C)c(C(O)c4ccccc4)cc3c2N)c1` (stereo not given), the growth in test [1] is 13.4%; in [2], 6.52% (active); in test [3], 63.2%; in test [4], 9.72% (active); in test [5] it was 26.9%; in test [6] it was 38.5%. In addition, the growth in [7] was 19.2%; in test [8] it was -5.58% (active); in test [9] it was 71.4%; in [10], 13.9%.

Turning to `COc1ccc(/C=N\Nc2nc(SCC(C)C)nc(-c3ccc(OC)cc3)c2C#N)cc1`, the growth in [1] was 65.2%; in [2] it was 74.6%; in test [3] it was 60.1%; in test [4], 43.5%; in [5], 34.5%; in test [6] it was 50.9%. Also, the growth in test [7] is -5.63% (active); in test [8] it was 52.6%; in test [9], 88.1%; in test [10], 77.6%.

On to `CN1CCN(Cc2ccc(NC(=O)c3nc4ccc5[nH]ncc5c4c4c3CCCC4)cc2C(F)(F)F)CC1`, for which the growth in test [1] was -73.1% (active); in test [2] it was -48.4% (active); in [3] it was -75.7% (active); in test [4], -81.2% (active); in test [5], -97.1% (active); in test [6], -75.7% (active). Also, the growth in test [7] is -67.7% (active); in test [8], -89.3% (active); in test [9], -80.3% (active); in test [10] it was -64.1% (active).

Turning to `CCN(C(=O)N1CCN(c2cc3c(cc2F)c(=O)c(C(=O)O)cn3C2CC2)CC1)c1nc(-c2ccccc2)cs1`, the growth in test [1] was 27.1%; in [2], 13.8%; in [3], 22.1%; in [4] it was 5.26% (active); in test [5] it was 19.7%; in test [6], 25%. Further, the growth in [7] was 8.29% (active); in test [8], 8.47% (active); in test [9], 74.1%; in test [10], 22.9%.

Take `COc1ccc(Cl)cc1Nc1nc(C(F)(F)F)ccc1C(=O)N/N=C/c1ccc(N(C)C)cc1`: the growth was 117% in test [1]; 122% in [2]; 92.2% in [3]; 72.9% in [4]; 75.6% in [5]; 107% in test [6]. The growth in test [7] is 154%; in test [8] it was 115%; in test [9], 110%; in test [10], 81.3%.

As for `Cc1ccc(/C=C/c2c(C(=O)/C=C/c3ccccc3)c(C)nc3ccccc23)cc1`, the growth in test [1] is 12.8%; in test [2], 8.62% (active); in [3], -1.88% (active); in test [4], 30.8%; in test [5] it was -3.35% (active); in [6] it was 54.1%. Moreover, the growth in [7] was 31.9%; in test [8], -23.2% (active); in test [9] it was 12.3%; in test [10], 17.6%.

Consider `COCCOc1cc2ncnc(N3CCN(S(=O)(=O)c4ccccc4Cl)CC3)c2cc1OCCOC`, for which the growth in [1] is 91.2%; in test [2] it was 41.3%; in test [3] it was 67.9%; in [4], 74.8%; in [5], 83.9%; in [6] it was 86.2%. The growth in test [7] is 82.7%; in test [8], 88.8%; in test [9], 83.5%; in test [10], 71.9%.

For `COc1ccc(/C=N/NC(=O)CN2CCN(c3cc4c(cc3F)c(=O)c(C(=O)O)cn4C3CC3)CC2)cc1O`, the growth in test [1] is 102%; in test [2] it was 86.2%; in test [3], 109%; in test [4], 92.8%; in [5] it was 103%; in [6], 87.7%. For the same compound, the growth is 104% in test [7], 101% in test [8], 89.5% in [9] and 101% in [10].

Consider `Cc1ccc(/C=C2\COc3ccc(O)c(O)c3C2=O)cc1`, for which the growth is 4.29% (active) in test [1]; 13% in test [2]; -27.3% (active) in test [3]; -24.8% (active) in test [4]; -35.3% (active) in test [5]; -37.6% (active) in [6]. Moreover, the growth was 33.1% in test [7], -63.9% (active) in [8], 10.1% in test [9] and 3.41% (active) in test [10].

Regarding `FC(F)(F)Sc1ccc(/C=C/c2cc(/C=C/c3ccc(SC(F)(F)F)cc3)n(-c3ccccc3)n2)cc1`, the growth in test [1] was 108%; in [2], 91%; in test [3], 98.8%; in test [4] it was 89.5%; in [5] it was 113%; in test [6], 91%. In addition, the growth in test [7] was 96.6%; in test [8], 98.1%; in test [9] it was 86.4%; in [10], 95.2%.

`Cc1cccc(Cc2cnc(NC(=O)CCCOc3ccc(Cl)cc3)s2)c1`: the growth in [1] is 24.2%; in test [2], 25.8%; in test [3] it was 32.5%; in [4], 42.4%; in [5] it was 4.99% (active); in test [6], 50.2%. In addition, the growth in test [7] was 12.6%; in [8] it was 8.78% (active); in [9] it was 23%; in test [10], -1.79% (active).
